# Laboratory results as given in the supplement of paper PMC8975748.
# Structures can show the parent of a compound that is named as a salt.
# Tested on: Saccharomyces cerevisiae BY4741 SeMeCo community
# Test: z-score of subpopulation abundance vs DMSO median, subpopulation auxotrophic for LU; higher = larger share of this subpopulation than in DMSO controls
# Settings: 10 µM; 24 h; SM minimal medium; subpopulation (auxotrophy): LU
# Experimental: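 Fluorescent four-plasmid SeMeCo (self-establishing metabolically cooperating S. cerevisiae BY4741 community; plasmids pH-mRuby2, pL-mWasabi, pU-eCFP, pM-TagRFP657) was grown 24 h in minimal SM medium with each Selleck FDA-approved drug at 10 µM in 384-well plates. Cells were fixed and imaged by high-content confocal microscopy. For each auxotrophic subpopulation (and the prototroph), a z-score gives the deviation from the DMSO vehicle-control population median.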
row,SMILES,z-score of subpopulation abundance
1,COc1ccc2cc(CCC(C)=O)ccc2c1 [Nabumetone],-0.78
2,CO/N=C(\C(=O)N[C@@H]1C(=O)N2C(C(=O)[O-])=C(C[N+]3(C)CCCC3)CS[C@H]12)c1csc(N)n1 [Cefepime Dihydrochloride Monohydrate],0.05
3,CN(C)C(=O)COC(=O)Cc1ccc(OC(=O)c2ccc(NC(=N)N)cc2)cc1 [Camostat Mesilate],-0.08
4,Cc1ccc(O)c([C@H](CCN(C(C)C)C(C)C)c2ccccc2)c1 [Tolterodine tartrate],-0.23
5,CC(C)C(=O)c1c(C(C)C)nn2ccccc12 [Ibudilast],0.04
6,CCC[C@@H]1C[C@@H](C(=O)N[C@@H]([C@H]2O[C@H](SC)[C@H](OP(=O)(O)O)[C@@H](O)[C@H]2O)[C@H](C)Cl)N(C)C1 [Clindamycin Phosphate],0.78
7,COc1cc(O)c(C(=O)Nc2nc(C(=O)NCCN(C(C)C)C(C)C)cs2)cc1OC [Acotiamide hydrochloride],0.52
8,CCOC(=O)C1=C(COCCN)NC(C)=C(C(=O)OC)[C@@H]1c1ccccc1Cl [Levamlodipine],-6.47
9,CC1(C)S[C@@H]2[C@H](NC(=O)[C@H](N)c3ccc(O)cc3)C(=O)N2[C@H]1C(=O)O [Amoxicillin trihydrate],0.61
10,CN(C)CCn1nnnc1SCC1=C(C(=O)O)N2C(=O)[C@@H](NC(=O)Cc3csc(N)n3)[C@H]2SC1 [Cefotiam hydrochloride],1.53
11,O=C(c1ccc(OCCN2CCCCC2)cc1)c1c(-c2ccc(O)cc2)sc2cc(O)ccc12 [Raloxifene],-2.15
12,CC1(C)CC[C@]2(C(=O)O)CC[C@]3(C)C(=CC[C@@H]4[C@@]5(C)CC[C@H](O)C(C)(C)[C@@H]5CC[C@]43C)[C@@H]2C1 [Oleanolic Acid],-0.16
13,O=C(O)Cc1ccccc1Nc1c(Cl)cccc1Cl [Diclofenac Sodium],-0.84
14,Nc1c(CC(=O)O)cccc1C(=O)c1ccccc1 [Amfenac Sodium Monohydrate],-0.63
15,C[C@H]1COc2c(C3(N)CC3)c(F)cc3c(=O)c(C(=O)O)cn1c23 [Pazufloxacin mesylate],0.86
16,Cc1ncc([N+](=O)[O-])n1CC(C)O (stereo not given) [Secnidazole],0.55
17,c1ccc(-c2ccc(C(c3ccccc3)n3ccnc3)cc2)cc1 (stereo not given) [Bifonazole],-0.8
18,COc1c(N2CCNC(C)C2)c(F)cc2c(=O)c(C(=O)O)cn(C3CC3)c12 (stereo not given) [Gatifloxacin],0.36
19,Cc1cc(C)nc(NS(=O)(=O)c2ccc(N)cc2)n1 [Sulfamethazine],-0.83
20,Nc1ccc(S(=O)(=O)Nc2cnc3ccccc3n2)cc1 [Sulfaquinoxaline sodium],0.22

row,SMILES,z-score of subpopulation abundance
1,CCCCOc1ccc(C(=O)CCN2CCCCC2)cc1 [Dyclonine HCl],-0.73
2,C[C@H]1c2cccc(O)c2C(O)=C2C(=O)[C@]3(O)C(O)=C(C(N)=O)C(=O)[C@@H](N(C)C)[C@@H]3[C@@H](O)[C@@H]21 [Doxycycline],-0.52
3,C=C1c2cccc(O)c2C(O)=C2C(=O)[C@]3(O)C(O)=C(C(N)=O)C(=O)[C@@H](N(C)C)[C@@H]3[C@@H](O)[C@H]12 [Methacycline HCl],-0.95
4,COc1ccnc(C[S+]([O-])c2nc3cc(-n4cccc4)ccc3[nH]2)c1C (stereo not given) [Ilaprazole],0
5,CCCCOc1ccc(CC(=O)NO)cc1 [Bufexamac],-0.51
6,CC[C@H](C)[C@H](N)C1=N[C@H](C(=O)N[C@@H](CC(C)C)C(=O)N[C@H](CCC(=O)O)C(=O)N[C@H](C(=O)N[C@H]2CCCCNC(=O)[C@H](CC(N)=O)NC(=O)[C@@H](CC(=O)O)NC(=O)[C@H](Cc3cnc[nH]3)NC(=O)[C@@H](Cc3ccccc3)NC(=O)[C@H]([C@@H](C)CC)NC(=O)[C@@H](CCCN)NC2=O)[C@@H](C)CC)CS1 [Bacitracin],0.64
7,CO/N=C(\C(=O)N[C@@H]1C(=O)N2C(C(=O)O)=C(CSc3nc(=O)c(O)nn3C)CS[C@H]12)c1csc(N)n1 [Ceftriaxone Sodium Trihydrate],0.56
8,N#Cc1ccc2[nH]cc(CCCCN3CCN(c4ccc5oc(C(N)=O)cc5c4)CC3)c2c1 [Vilazodone],-0.57
9,CN(C)c1cc(NC(=O)CNC(C)(C)C)c(O)c2c1CC1CC3C(N(C)C)C(=O)C(C(N)=O)=C(O)C3(O)C(=O)C1=C2O (stereo not given) [Tigecycline],-0.07
10,COC(=O)Nc1nc2cc(Sc3ccccc3)ccc2[nH]1 [Fenbendazole],-0.67
11,CCOc1ccc2ccccc2c1C(=O)N[C@@H]1C(=O)N2[C@@H]1SC(C)(C)[C@@H]2C(=O)O [Nafcillin Sodium],0.04
12,Clc1ccc(COC(Cn2ccnc2)c2ccc(Cl)cc2Cl)cc1 (stereo not given) [Econazole nitrate],1.14
13,CN[C@H]1C(=O)N[C@@H]2Cc3ccc(cc3)Oc3cc4cc(c3O[C@@H]3O[C@H](C(=O)O)[C@@H](O)[C@H](O)[C@H]3NC(=O)CCCCCCCCC(C)C)Oc3ccc(cc3Cl)[C@@H](O)[C@@H]3NC(=O)[C@H](NC(=O)[C@@H]4NC(=O)[C@@H](NC2=O)c2cc(cc(O)c2Cl)Oc2cc1ccc2O)c1ccc(O)c(c1)-c1c(O[C@H]2O[C@H](CO)[C@@H](O)[C@H](O)[C@@H]2O)cc(O)cc1[C@@H](C(=O)NCCCN(C)C)NC3=O [Dalbavancin],-0.56
14,O=c1ccn(C2CC(O)C(CO)O2)c(=O)[nH]1 (stereo not given) [2-deoxyuridine],0.31
15,CCc1c(C)[nH]c2c1C(=O)C(CN1CCOCC1)CC2 (stereo not given) [Molindone hydrochloride],-0.32
16,O=C1NC(=O)C(c2ccccc2)(c2ccccc2)N1 [Phenytoin],0.23
17,CN1CC(=O)N2[C@H](c3ccc4c(c3)OCO4)c3[nH]c4ccccc4c3C[C@@H]2C1=O [Tadalafil],0.3
18,COc1cc2c(cc1OC)C(=O)C(CC1CCN(Cc3ccccc3)CC1)C2 (stereo not given) [Donepezil HCl],-0.36
19,CC(C)C(=O)Oc1ccc(CO)cc1[C@H](CCN(C(C)C)C(C)C)c1ccccc1 [Fesoterodine Fumarate],-0.25
20,CCN(Cc1ccncc1)C(=O)C(CO)c1ccccc1 (stereo not given) [Tropicamide],0.14
